The term inhibition denotes the change of the read-out against control, counted positive when it falls.

In assay [1] the target is Serine/threonine-protein kinase pim-2 (Homo sapiens) (UniProt Q9P1W9). As to conditions: at 1 µM.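 Also: each value is a mean of the inhibition measurements against the kinase.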
Assay [2] has as its target Serine/threonine-protein kinase pim-3 (Homo sapiens) (UniProt Q86V86). As to conditions: at 0.1 µM.
Assay [3] has the same target. As to conditions: at 1 µM.
The target of assay [4] is T1, MAP kinase-activated protein kinase 5 (Homo sapiens) (UniProt Q8IW41).
T1 sequence (whole entry): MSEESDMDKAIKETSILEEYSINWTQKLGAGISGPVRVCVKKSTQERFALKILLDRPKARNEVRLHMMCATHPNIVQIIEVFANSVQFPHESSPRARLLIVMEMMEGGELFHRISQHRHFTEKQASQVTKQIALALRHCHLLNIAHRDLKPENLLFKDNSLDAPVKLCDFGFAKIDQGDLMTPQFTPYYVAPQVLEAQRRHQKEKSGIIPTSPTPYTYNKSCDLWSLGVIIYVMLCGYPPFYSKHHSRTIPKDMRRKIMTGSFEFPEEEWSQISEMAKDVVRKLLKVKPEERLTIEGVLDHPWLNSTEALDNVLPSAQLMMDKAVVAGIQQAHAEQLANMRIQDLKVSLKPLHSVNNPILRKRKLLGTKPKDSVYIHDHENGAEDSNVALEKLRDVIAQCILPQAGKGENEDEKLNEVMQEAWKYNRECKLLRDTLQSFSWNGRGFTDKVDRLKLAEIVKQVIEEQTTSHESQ
As to conditions: at 0.1 µM.

Assay [5] deals with T1, MAP kinase-activated protein kinase 5 (Homo sapiens). As to conditions: at 1 µM.
Assay [6] concerns the target Serine/threonine-protein kinase SIK1 (Homo sapiens) (UniProt P57059). As to conditions: at 0.1 µM.
The target is the same in assay [7]. As to conditions: at 1 µM.
Assay [8] addresses Serine/threonine-protein kinase SIK2 (Homo sapiens) (UniProt Q9H0K1). As to conditions: at 0.1 µM.
Assay [9] shares this target. As to conditions: at 1 µM.
The target in assay [10] is T2, Serine/threonine-protein kinase TBK1 (Homo sapiens) (UniProt Q9UHD2).
T2 sequence (whole entry): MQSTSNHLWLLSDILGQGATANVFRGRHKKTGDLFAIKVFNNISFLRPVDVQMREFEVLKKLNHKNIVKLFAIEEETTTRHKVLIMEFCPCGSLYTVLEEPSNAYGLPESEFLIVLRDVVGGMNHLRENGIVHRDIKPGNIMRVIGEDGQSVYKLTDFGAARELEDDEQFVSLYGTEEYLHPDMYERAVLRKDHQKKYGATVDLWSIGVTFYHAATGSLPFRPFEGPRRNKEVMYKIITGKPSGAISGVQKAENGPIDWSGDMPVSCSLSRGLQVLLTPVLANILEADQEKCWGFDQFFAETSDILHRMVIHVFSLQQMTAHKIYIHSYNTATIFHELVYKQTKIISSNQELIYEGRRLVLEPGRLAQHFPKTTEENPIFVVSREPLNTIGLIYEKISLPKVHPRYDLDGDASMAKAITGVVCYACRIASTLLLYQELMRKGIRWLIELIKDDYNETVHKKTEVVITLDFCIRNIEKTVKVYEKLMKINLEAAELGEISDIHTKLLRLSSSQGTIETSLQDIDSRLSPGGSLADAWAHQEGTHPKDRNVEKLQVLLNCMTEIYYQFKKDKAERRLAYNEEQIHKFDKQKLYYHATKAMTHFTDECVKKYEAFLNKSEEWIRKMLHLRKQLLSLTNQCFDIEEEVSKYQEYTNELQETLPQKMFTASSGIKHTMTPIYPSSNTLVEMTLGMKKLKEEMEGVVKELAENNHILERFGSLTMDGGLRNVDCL
As to conditions: at 0.1 µM.

The target in assay [11] is T2, Serine/threonine-protein kinase TBK1 (Homo sapiens). As to conditions: at 1 µM.
The target in assay [12] is T3, Testis-specific serine/threonine-protein kinase 1 (Homo sapiens) (UniProt Q9BXA7).
T3 sequence (whole entry): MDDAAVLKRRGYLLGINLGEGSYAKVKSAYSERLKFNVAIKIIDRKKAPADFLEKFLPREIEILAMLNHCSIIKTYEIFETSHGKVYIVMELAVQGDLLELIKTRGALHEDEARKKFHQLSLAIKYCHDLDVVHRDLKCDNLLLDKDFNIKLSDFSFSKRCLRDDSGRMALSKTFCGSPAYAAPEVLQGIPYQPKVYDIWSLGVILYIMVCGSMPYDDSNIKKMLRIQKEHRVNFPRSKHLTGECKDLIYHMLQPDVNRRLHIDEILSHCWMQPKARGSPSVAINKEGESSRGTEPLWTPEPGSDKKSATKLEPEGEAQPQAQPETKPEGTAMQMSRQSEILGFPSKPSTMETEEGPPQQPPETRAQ
As to conditions: at 0.1 µM.

Assay [13] has as its target T3, Testis-specific serine/threonine-protein kinase 1 (Homo sapiens). As to conditions: at 1 µM.
Assay [14] addresses T4, Testis-specific serine/threonine-protein kinase 2 (Homo sapiens) (UniProt Q96PF2).
T4 sequence (whole entry): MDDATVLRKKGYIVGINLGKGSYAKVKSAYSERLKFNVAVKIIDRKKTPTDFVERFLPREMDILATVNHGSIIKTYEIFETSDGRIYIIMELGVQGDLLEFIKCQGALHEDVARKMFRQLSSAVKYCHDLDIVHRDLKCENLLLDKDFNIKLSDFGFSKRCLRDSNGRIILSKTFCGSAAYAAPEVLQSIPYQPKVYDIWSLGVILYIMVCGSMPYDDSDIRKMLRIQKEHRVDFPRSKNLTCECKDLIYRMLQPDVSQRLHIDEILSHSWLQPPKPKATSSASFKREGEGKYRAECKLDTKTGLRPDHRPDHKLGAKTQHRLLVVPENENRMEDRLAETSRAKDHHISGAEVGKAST
As to conditions: at 0.1 µM.

Assay [15] has as its target T4, Testis-specific serine/threonine-protein kinase 2 (Homo sapiens). As to conditions: at 1 µM.
The target in assay [16] is Casein kinase I isoform alpha (Homo sapiens) (UniProt P48729). As to conditions: at 0.1 µM.
The target is the same in assay [17]. As to conditions: at 1 µM.
Assay [18] addresses Casein kinase I isoform gamma-1 (Homo sapiens) (UniProt Q9HCP0). As to conditions: at 0.1 µM.
For assay [19] the target is unchanged. As to conditions: at 1 µM.
In assay [20] the target is Casein kinase I isoform gamma-2 (Homo sapiens) (UniProt P78368). As to conditions: at 0.1 µM.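 Also: values are mean inhibition figures reported as part of the GSK PKIS dataset.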
Casein kinase I isoform gamma-2 (Homo sapiens), sequence (P78368 whole entry, looked up, canonical isoform): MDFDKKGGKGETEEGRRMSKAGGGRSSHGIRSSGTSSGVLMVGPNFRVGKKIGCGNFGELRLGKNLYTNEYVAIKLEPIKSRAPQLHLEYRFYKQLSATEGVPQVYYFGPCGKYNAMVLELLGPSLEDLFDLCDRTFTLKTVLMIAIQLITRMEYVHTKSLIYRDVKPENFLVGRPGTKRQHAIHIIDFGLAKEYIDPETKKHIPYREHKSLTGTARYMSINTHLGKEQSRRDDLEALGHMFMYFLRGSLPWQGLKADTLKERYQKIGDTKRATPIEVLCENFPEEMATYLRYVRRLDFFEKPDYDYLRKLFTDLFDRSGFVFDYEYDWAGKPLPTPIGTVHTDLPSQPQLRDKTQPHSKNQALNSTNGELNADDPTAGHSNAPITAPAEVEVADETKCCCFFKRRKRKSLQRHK

Serine/threonine-protein kinase SIK1 (Homo sapiens), sequence (P57059 whole entry): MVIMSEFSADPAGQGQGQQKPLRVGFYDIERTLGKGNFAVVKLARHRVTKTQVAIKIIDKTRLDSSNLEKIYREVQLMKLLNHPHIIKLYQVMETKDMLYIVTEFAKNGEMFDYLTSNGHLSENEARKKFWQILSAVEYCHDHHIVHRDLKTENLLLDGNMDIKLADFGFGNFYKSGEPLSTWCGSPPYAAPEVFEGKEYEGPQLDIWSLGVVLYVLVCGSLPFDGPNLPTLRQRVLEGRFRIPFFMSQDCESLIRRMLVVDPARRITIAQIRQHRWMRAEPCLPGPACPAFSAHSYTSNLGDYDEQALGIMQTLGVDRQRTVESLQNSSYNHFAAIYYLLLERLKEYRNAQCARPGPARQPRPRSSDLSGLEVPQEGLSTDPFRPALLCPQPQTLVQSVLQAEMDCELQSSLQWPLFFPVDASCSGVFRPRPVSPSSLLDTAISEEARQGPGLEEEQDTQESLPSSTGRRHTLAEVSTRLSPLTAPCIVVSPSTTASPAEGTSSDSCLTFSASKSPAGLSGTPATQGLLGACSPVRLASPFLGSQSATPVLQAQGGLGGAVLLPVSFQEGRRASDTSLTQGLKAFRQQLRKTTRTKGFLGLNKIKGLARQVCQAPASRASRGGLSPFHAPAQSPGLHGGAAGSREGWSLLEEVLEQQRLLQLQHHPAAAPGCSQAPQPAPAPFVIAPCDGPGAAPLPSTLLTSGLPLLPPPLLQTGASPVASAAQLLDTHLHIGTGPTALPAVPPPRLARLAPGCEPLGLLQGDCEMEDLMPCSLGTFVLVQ
Casein kinase I isoform gamma-1 (Homo sapiens), sequence (Q9HCP0 whole entry, looked up, canonical isoform): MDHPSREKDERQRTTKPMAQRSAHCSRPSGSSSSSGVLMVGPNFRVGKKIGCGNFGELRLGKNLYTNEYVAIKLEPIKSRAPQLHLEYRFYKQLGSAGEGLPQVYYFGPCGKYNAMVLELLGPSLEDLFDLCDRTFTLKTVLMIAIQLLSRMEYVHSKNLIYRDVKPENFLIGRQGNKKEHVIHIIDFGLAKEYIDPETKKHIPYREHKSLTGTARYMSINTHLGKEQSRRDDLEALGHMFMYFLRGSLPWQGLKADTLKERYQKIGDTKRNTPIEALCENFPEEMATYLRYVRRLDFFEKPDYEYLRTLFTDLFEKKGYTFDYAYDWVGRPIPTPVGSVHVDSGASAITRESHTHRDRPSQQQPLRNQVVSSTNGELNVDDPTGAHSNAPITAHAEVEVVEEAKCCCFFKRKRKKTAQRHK
Serine/threonine-protein kinase SIK2 (Homo sapiens), sequence (Q9H0K1 whole entry, looked up): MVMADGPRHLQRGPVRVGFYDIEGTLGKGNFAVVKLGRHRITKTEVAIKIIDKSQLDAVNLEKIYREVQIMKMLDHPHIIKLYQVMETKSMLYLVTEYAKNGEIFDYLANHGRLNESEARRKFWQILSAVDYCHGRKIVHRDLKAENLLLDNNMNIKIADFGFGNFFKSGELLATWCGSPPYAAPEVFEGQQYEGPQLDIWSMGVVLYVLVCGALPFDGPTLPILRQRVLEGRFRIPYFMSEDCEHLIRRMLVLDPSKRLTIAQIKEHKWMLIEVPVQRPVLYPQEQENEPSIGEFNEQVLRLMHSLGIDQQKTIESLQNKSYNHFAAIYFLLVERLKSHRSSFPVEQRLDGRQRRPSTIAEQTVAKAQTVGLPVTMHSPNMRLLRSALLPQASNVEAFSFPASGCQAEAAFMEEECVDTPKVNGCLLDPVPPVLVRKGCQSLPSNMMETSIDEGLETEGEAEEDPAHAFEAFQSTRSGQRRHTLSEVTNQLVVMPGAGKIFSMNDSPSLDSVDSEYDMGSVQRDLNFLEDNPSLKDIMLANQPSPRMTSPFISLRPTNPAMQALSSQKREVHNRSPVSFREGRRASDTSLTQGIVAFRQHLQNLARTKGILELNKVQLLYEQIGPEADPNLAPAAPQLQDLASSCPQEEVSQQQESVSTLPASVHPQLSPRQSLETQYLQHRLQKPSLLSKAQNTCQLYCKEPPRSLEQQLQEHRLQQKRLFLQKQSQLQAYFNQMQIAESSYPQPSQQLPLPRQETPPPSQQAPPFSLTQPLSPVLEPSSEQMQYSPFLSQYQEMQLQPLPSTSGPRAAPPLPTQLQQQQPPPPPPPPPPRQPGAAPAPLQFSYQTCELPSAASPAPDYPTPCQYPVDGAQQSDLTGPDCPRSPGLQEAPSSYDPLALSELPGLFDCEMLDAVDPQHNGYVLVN
Casein kinase I isoform alpha (Homo sapiens), sequence (P48729 2-337 limits assumed): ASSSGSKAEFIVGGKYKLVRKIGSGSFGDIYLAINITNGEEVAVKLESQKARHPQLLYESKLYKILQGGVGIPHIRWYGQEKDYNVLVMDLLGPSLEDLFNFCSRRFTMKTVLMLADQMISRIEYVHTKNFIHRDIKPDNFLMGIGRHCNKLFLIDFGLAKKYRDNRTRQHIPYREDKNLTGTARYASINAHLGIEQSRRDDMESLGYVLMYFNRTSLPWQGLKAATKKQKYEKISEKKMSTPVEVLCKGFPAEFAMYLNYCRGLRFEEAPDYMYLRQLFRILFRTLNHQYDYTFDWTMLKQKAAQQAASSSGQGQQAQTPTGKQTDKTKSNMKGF
Serine/threonine-protein kinase pim-2 (Homo sapiens), sequence (Q9P1W9 whole entry, looked up): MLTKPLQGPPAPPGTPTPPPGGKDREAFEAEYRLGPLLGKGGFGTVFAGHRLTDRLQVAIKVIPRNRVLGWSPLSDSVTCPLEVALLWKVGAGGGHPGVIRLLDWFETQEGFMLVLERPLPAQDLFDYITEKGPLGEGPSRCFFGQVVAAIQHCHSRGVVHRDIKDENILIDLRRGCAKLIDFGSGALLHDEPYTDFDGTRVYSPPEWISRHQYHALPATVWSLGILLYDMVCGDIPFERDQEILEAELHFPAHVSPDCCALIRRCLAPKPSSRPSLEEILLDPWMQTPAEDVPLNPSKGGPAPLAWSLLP

Turning to `CCc1ccc(Oc2nccc(-c3c(-c4ccc(F)cc4)ncn3C3CCNCC3)n2)cc1`, the inhibition in [1] stood at 0.04%; in assay [2] it was 1.11%; in assay [3] it was 3.63%; in [4] it was 1.38%; in assay [5] it was 2%; in [6], 5.66%. Besides, the inhibition turned out to be 14.7% in [7]; 3.65% in assay [8]; 19.4% in [9]; 4.53% in [10]; 4.95% in assay [11]; 3.27% in assay [12]. In addition, the inhibition in [13] came out at 5.22%; in [14], 1.61%; in [15], 2.6%; in assay [16], 6.84%; in assay [17], 36.5%; in [18], 3.65%. Also, the figures for the inhibition in assay [19] and in [20] were 14.8% and 3.26%, respectively.
With `CCc1cccc(CC)c1/C=C/c1cncc(C(=O)NC)c1`, the inhibition in assay [1] is -0.07%; in [2], -0.9%; in [3], -2.15%; in assay [4], 0.86%; in [5] it was -0.1%; in [6], 0.91%. Moreover, the inhibition is 6.26% in [7]; 1.69% in [8]; -1.33% in [9]; 0.14% in assay [10]; 1.52% in [11]; 1.47% in [12]. Also, the inhibition is 0.1% in assay [13]; 1.86% in assay [14]; -3.19% in [15]; 2.53% in assay [16]; 6.21% in assay [17]; 2.66% in assay [18]. Further, the inhibition was 5.44% in assay [19] and 1.49% in assay [20].
Consider `COc1cc(Nc2ncc(-c3ccccc3)o2)cc(OC)c1OC`, for which the inhibition in [1] was 1.06%; in assay [2], 0.31%; in assay [3], 1.87%; in [4], -0.54%; in assay [5], 0.01%; in assay [6], 0.98%. The inhibition in assay [7] is 27.4%; in assay [8], 3.12%; in [9], 30.6%; in assay [10], 2.26%; in assay [11] it was 13.7%; in [12], 0.03%. Besides, the inhibition in [13] is -0.04%; in assay [14], -1.14%; in assay [15] it was -1.3%; in assay [16] it was -0.72%; in assay [17] it was 1.29%; in assay [18] it was -1.4%. Moreover, the inhibition in assay [19] was -0.76%; in [20], -1.34%.
Take `CCc1nccc2c1nc(-c1nonc1N)n2CC`: the inhibition in [1] is 1.27%; in assay [2], -0.38%; in assay [3] it was -2.26%; in assay [4] it was -0.45%; in assay [5] it was -1.56%; in assay [6] it was 0.62%. The inhibition in [7] was 4.31%; in assay [8], -4.39%; in assay [9], 6.79%; in assay [10] it was 1.12%; in [11], 6.1%; in assay [12], 0.58%. Further, the inhibition in [13] was 0.27%; in assay [14], -0.65%; in assay [15], -0.91%; in assay [16], 3.39%; in assay [17], 3.67%; in assay [18], 0.76%. Moreover, the inhibition in assay [19] was determined as 2.98%; in assay [20], 0.48%.
Take `CN(C)CCOc1ccc(-c2cc(-c3ccc4c(c3)CCC4=NO)c(-c3ccncc3)o2)cc1`: the inhibition in assay [1] was 0.08%; in [2], 1.08%; in [3], 0.13%; in assay [4] it was -0.29%; in assay [5], -0.04%; in assay [6] it was 0.11%. The inhibition in assay [7] is 6.09%; in assay [8], -4.64%; in assay [9] it was -1.24%; in [10], -2.4%; in [11], -0.95%; in assay [12] it was -0.74%. Further, the inhibition is 0.17% in assay [13]; 0.18% in assay [14]; 1.16% in assay [15]; -1.99% in [16]; -1.5% in [17]; -1.03% in [18]. Besides, the results for the inhibition in assay [19] and in assay [20] were -0.13% and -0.84%, respectively.
For `COc1cc(Nc2ncc3c(C)nc(-c4cccc(C(F)(F)F)c4)n3n2)cc(OC)c1OC`, the inhibition in assay [1] amounted to 3.02%; in assay [2], 3.42%; in [3], 6.73%; in [4], 1.19%; in [5], 2.92%; in [6] it was 3.9%. For the same molecule, the inhibition is 15.9% in assay [7]; 10.9% in assay [8]; 13.5% in assay [9]; 1.64% in assay [10]; 25.5% in assay [11]; 4.46% in assay [12]. Further, the inhibition in assay [13] was 9.14%; in assay [14] it was 4.53%; in assay [15], 3.7%; in assay [16] it was 7.78%; in assay [17], 6.02%; in assay [18], 2.94%. In addition, the inhibition in [19] amounted to 4.47%; in assay [20] it was 2.07%.
Take `COc1cc(Nc2ncc3c(C)nc(-c4cccc(Oc5ccccc5)c4)n3n2)cc(OC)c1OC`: the inhibition in assay [1] is 1.14%; in assay [2], 0.34%; in [3], -0.16%; in assay [4] it was -0.04%; in assay [5], -1.56%; in assay [6], 3.67%. Further, the inhibition in assay [7] is 10.1%; in assay [8], 1.91%; in assay [9], 0.43%; in assay [10], 4.47%; in assay [11] it was 28.8%; in [12], 3.11%. The inhibition in assay [13] is 5.53%; in [14], 1.01%; in assay [15], -1.11%; in assay [16], 6.15%; in assay [17], 3.63%; in assay [18], 1.67%. Also, the inhibition in [19] came out at 3.71%; in assay [20] it was 0.59%.
Turning to `CN1CCN(CCCNc2nc3ccc(Oc4ccc(NC(=O)Nc5cc(C(F)(F)F)ccc5F)cc4)cc3[nH]2)CC1`, the inhibition is -1.74% in [1]; 1.11% in assay [2]; -0.28% in [3]; -0.1% in assay [4]; -1.41% in [5]; 0.75% in [6]. The inhibition is 3.99% in assay [7]; -2.3% in [8]; 0.76% in assay [9]; 1.88% in assay [10]; 3.78% in [11]; 0.87% in assay [12]. Also, the inhibition in assay [13] is -0.16%; in assay [14] it was -0.81%; in assay [15], -1.46%; in [16] it was 1.84%; in assay [17], 0.56%; in assay [18], -1.36%. In addition, the inhibition is -3.19% in assay [19] and -4.72% in [20].
As to `COc1cc(N2CCN(C(C)C)CC2)ccc1Nc1nc(Nc2ccc(F)cc2C(=O)NC[C@@H](O)CO)c2cc[nH]c2n1`, the inhibition in assay [1] was -3.2%; in assay [2], 1.39%; in [3], 5.28%; in assay [4], 2.43%; in assay [5], 4.77%; in assay [6], 1.88%. For the same molecule, the inhibition in assay [7] came to 9.27%; in [8], 4.52%; in [9] it was 9.21%; in [10] it was 1.74%; in [11] it was 4.23%; in assay [12], 45.9%. For the same molecule, the inhibition in assay [13] turned out to be 84.9%; in [14] it was 15.7%; in [15], 53.7%; in [16], 4.46%; in assay [17], 12.9%; in [18], 2.26%. Besides, the results for the inhibition in assay [19] and in assay [20] were 17.9% and 2.13%, respectively.

The values are drawn from ChEMBL document CHEMBL1961873, “Compounds: GSK PKIS; Assays: Nanosyn kinase panel” (2012).
